# Among all 420,000 compounds or so, about 64,000 (15%) were called active. Inconclusive results (about 27%) are left out. The call rests on the fitted dose curve; in most records, active means well fitted inhibition curve with a large enough effect; inconclusive means small, poorly fitted or top-dose-only effect; inactive means flat fitted curve, though single readings scatter. The list is a sample of the results.
# Experiment: qHTS for Inhibitors of human tyrosyl-DNA phosphodiesterase 1 (TDP1): qHTS in cells in absence of CPT; further: nearly all actives have a fitted effect of over 55% in size
# Conditions: DT40 Tdp1-/- hTDP1 cells, no CPT, ATP luminescence, 48 h; activity change, negative = growth inhibition: at 46.2 µM (top of the series)
# Procedure, shortened: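 A cellular qHTS used chicken DT40 cells lacking endogenous Tdp1 but carrying stably transfected human TDP1. Compounds were applied without camptothecin, and cell growth kinetics were judged by ATP-dependent luminescence after ≥48 hr.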
# On the % scale 0 is the no-effect control and ±100 the full control effect; potency means the concentration at half of the fitted maximal effect.
Compound,"activity change, negative = growth inhibition",Potency
COc1ccc(CCN=C2SCC(=O)N2C)cc1OC,9.99% (inactive),–
O=C(Nc1cccnc1)c1ccc(Cl)cc1[N+](=O)[O-],1.36% (inactive),–
COc1ccc(/C=C2\NC(=O)[C@@H]3Cc4ccccc4CN3C2=O)cc1,-8.4% [at 9.04 µM] (inactive),–
O=C(CCNC(=O)C1CCN(S(=O)(=O)c2ccccc2)CC1)NC1CC1,7.77% (inactive),–
CCC(C)(C)NC(=O)C1c2ccccc2Oc2ccccc21,-10.4% (inactive),–
CC(C)C(NC(=O)c1ccc(Cl)cc1)C(=O)O (stereo not given),7.61% (inactive),–
CC(=O)c1ccc(N2CCN(CC(=O)Nc3ccccc3N3CCOCC3)CC2)cc1,–,10.3 µM (active)
CCc1ccc(Oc2coc3cc(O)ccc3c2=O)cc1,-1.36% (inactive),–
CCOC(=O)c1sc(=S)n(-c2cccc(OC)c2)c1N,–,11.2 µM (active)
Cc1occc1-c1nnc(SCC(=O)NC2(C#N)CCCC2)n1C,-12.1% (inactive),–
Cc1ccc(C(C)C)cc1OCCN1CCCC1,-3.11% (inactive),–
O=C(COc1ccccc1F)NNC(=O)c1ccc(N2CCCCC2)c([N+](=O)[O-])c1,-82% (inactive),–
COc1cc2c(cc1OC)C(/C=C/c1ccco1)=NCC2,–,13 µM (active)
O/N=C(\c1ccc2c(c1)OCCO2)C1CCCCC1,-17.4% (inactive),–
COc1ccccc1C(=O)NCCC(=O)NC(C)CCc1ccccc1 (stereo not given),-17.9% (inactive),–
Cc1ccccc1S(=O)(=O)NC(=O)C1(C)CCN1C(=O)C1(c2ccc(Cl)cc2)CC1 (stereo not given),-13.5% (inactive),–
COc1ccc(C(=O)Nc2c(N)nc(SCC(=O)Nc3ccc(C(C)=O)cc3)[nH]c2=O)cc1,5.39% (inactive),–
Cc1ccc(NC(=O)CCC(=O)c2ccc(Br)cc2)cc1,8.36% (inactive),–
O=C(COC(=O)C1CCCCC1)Nc1ccc([N+](=O)[O-])cc1,-8.96% (inactive),–
Cc1cc(C)n(CC(C)NCc2c(C(=O)N3CCOCC3)nc3c(C)cccn23)n1 (stereo not given),26.9% (inactive),–
COc1ccc(S(=O)(=O)N(C)CC(=O)N2CCCC2)cc1,4.23% (inactive),–
O=C1NC2(CCCCCC2)C(=O)N1CCS(=O)(=O)Oc1ccccc1,-21.8% (inactive),–
N#Cc1cccc(Nc2c3c(nc4ccccc24)CCCC3)c1,–,25.9 µM (active)
COc1ccc(OC)c(NC(=O)N[C@H](Cc2ccccc2)C(=O)NN)c1,9.7% (inactive),–
CS(=O)(=O)N(Cc1ccccc1Cl)c1ccc(C(=O)NCc2cccnc2)cc1,–,14.6 µM (active)
Cc1nn(C)c(Oc2ccc(Cl)cc2)c1C=O,-24.7% (inactive),–
COc1cccc(N(CC(=O)NCCSc2ccccn2)S(C)(=O)=O)c1,-13.4% (inactive),–
COc1cc(N2C(=O)c3ccccc3C2=O)c(Cl)cc1C(=O)OCC(=O)N1CCOCC1,4.59% (inactive),–
O=C(NCCOc1ccccc1)c1ccccc1,-0.273% (inactive),–
CCOc1ccc(NC(=O)CN(C)C(=O)CCSc2ccc(F)cc2)cc1OCC,-17.2% (inactive),–

# — PubChem BioAssay AID686978 (National Center for Advancing Translational Sciences (NCATS), 2013)
